Screening data as filed in PubChem BioAssay.
ssDAF12 agonist = S. stercoralis DAF-12 activation, primary screen; HEK293 ssDAF-12/GRIP1 lit1-tk-luc reporter, luminescence; % of 3 µM dafachronic acid response; activation, % at 6.8 µM; hit rate 1% among 370,000; AID 652126;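 active means activation above the mean over all tested compounds plus 3 SD, cut at about 0.9% in these data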;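 further: 0% = DMSO-only wells and 100% = 3 µM delta7-dafachronic acid wells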
SMARCA2 activ = increases SMARCA2 function in MMTV reporter cells; activation, % at 9.1 µM; MG213 cells, MMTV-luciferase reporter, dexamethasone, overnight; hit rate 1% among 370,000; in the data active means activation above about 7.8%;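 further: 0% = vehicle wells and 100% = reference activator wells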
DAX1 inh-1 = DAX1 (NR0B1) inhibition, primary screen. HEK293T StAR-luciferase reporter, SF-1/DAX-1 repression relief. inhibition, % at 6.8 µM. hit rate 1.1% among 370,000. AID 652010;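 active means inhibition above the mean over all tested compounds plus 3 SD, cut at about 3.6% in these data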;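 further: 0% = DAX-1 cells with DMSO and 100% = cells lacking DAX-1 with DMSO; higher inhibition means more luminescence from relief of DAX-1 repression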
hcDAF-12 act = H. contortus DAF-12 activation, primary screen; activation, % at 6.8 µM; HEK293 hcDAF-12 lit1-tk-luc reporter, luminescence; 0% DMSO, 100% Δ7-dafachronic acid; hit rate 1.4% among 370,000;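 active means activation above the mean of all tested compounds plus 3 SD, cut at about 5.5% in these data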;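 further: 100% = response to 3 µM Δ7-dafachronic acid high control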
DAX1 inh-2 = inhibits human nuclear receptor DAX1; P51843; hit rate 0.99% among 340,000; inhibition, % at 6.75 µM; HEK293 Gal4-DAX1 luciferase reporter, luminescence;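 active means inhibition above the mean over all tested compounds plus 3 SD, cut at about 4.2% in these data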;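 further: 0% = DAX1-transfected cells with DMSO and 100% = empty-vector control cells with DMSO; inhibition shows as a rise in luminescence from relieved DAX1 repression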
Target sequence (P51843 207-470 limits assumed): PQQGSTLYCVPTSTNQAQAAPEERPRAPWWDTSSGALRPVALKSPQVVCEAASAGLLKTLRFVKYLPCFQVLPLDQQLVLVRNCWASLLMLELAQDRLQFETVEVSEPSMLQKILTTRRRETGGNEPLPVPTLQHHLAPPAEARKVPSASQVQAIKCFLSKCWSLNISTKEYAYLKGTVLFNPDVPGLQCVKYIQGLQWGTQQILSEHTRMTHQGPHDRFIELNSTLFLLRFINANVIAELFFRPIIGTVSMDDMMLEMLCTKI
hgDAF-12 ag = hgDAF-12 agonism, primary luciferase screen; AID 687014; HEK293 GAL4-hgDAF12 UAS-luciferase reporter, agonist luminescence; normalized to butyrate control; hit rate 1.8% among 370,000; activation, % at 6.8 µM;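 active means activation above a cutoff set at the mean of all screened compounds plus 3 SD, cut at about 10% in these data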;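 further: 0% = DMSO wells and 100% = sodium butyrate wells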
Starred values were filed as active, the others as inactive; nt = no result given. Sampled rows, rich in hits. Any-hit rate of the full collection: about 4.8%.

SMILES	ssDAF12 agonist	SMARCA2 activ	DAX1 inh-1	hcDAF-12 act	DAX1 inh-2	hgDAF-12 ag
CN(C)C(CNC(=O)CCc1nc2ccccc2s1)c1ccccc1 (stereo unspecified)	-0.5	-3.0	-0.1	-1.6	5.5*	-1.7
O=c1c2c(n3nnnc3n1Cc1ccc(Cl)cc1)-c1ccccc1CC21CCCC1	-1.3	-2.9	0.2	-1.2	nt	-1.9
COc1ccc(Cn2ccc3ccc(-c4ccc5ccn(Cc6ccc(C#N)cc6)c5c4)cc32)cc1	-0.5	0.1	-0.9	1.7	nt	3.6
COc1cccc(CN(C)C(=O)[C@@H](Cc2ccccc2)NC(=O)[C@H]2O[C@@H](n3ccc(=O)[nH]c3=O)[C@H](O)[C@@H]2O)c1	-1.2	-0.9	0.0	-0.3	nt	0.8
COc1ccccc1C(=O)Nc1cc2ccccc2oc1=O	nt	nt	nt	nt	1.0	nt
O=C(NCc1ccncc1)[C@@H]1CCCN1C(=O)[C@H]1CCCN1	-0.8	1.6	-0.1	1.9	nt	-1.5
CC(C)Oc1ccc(-c2csc(N3CCC(C(N)=O)CC3)n2)cc1	-1.1	nt	nt	-2.6	nt	10.8*
COC(=O)[C@]12C[C@H](CC(=O)N3CCCCC3)C(=O)N(Cc3ccc4c(c3)OCO4)C1=C[C@H](C(C)(C)C)O[C@@H]2C	-1.1	-5.9	0.1	-0.2	nt	-1.2
CN[C@H]1C[C@H]2c3[nH]c4c(-c5ccc6c(c5)OCO6)cccc4c3CCN2C(=O)[C@H]1[C@H](C)O	-0.1	4.2	-0.1	-2.0	nt	0.7
Cc1ccc(C(=O)Nc2nc3ccc(S(C)(=O)=O)cc3s2)o1	-0.9	1.2	0.3	1.7	1.2	11.7*
Cc1ccc(NC(=O)c2ccc(Nc3ccccc3F)nc2)cc1	1.2*	4.3	-0.4	1.7	0.1	5.5
COc1ccc(OC)c(S(=O)(=O)N2CCCCC2C(=O)N2CCN(CCO)CC2)c1 (stereo unspecified)	-1.2	-2.5	-0.1	-1.7	nt	2.0
Cc1oc(-c2ccc(Cl)cc2)cc1C(=O)O	-0.3	4.0	0.5	1.3	5.5*	3.4
O=C(c1ccccc1C(F)(F)F)N1CCN(S(=O)(=O)c2ccccc2)CC1	-0.8	0.8	0.6	-1.0	7.5*	-1.1
Cc1cc(C)nc(CC(N)=O)n1	-1.5	-0.8	-0.4	0.0	5.9*	0.1
CCOCC(=O)Nc1nc2ccc(OC)cc2s1	-0.4	7.0	2.0	2.3	1.9	9.6
O=Cc1cn(CC(=O)N2CCOCC2)c2ccccc12	-0.7	6.3	0.0	0.4	0.2	0.0
C[C@@H]1CCCCO[C@@H](CN(C)Cc2ccncc2)[C@@H](C)CN([C@H](C)CO)C(=O)c2cc(NC(=O)c3ccccc3)ccc2O1	-1.3	2.2	-0.2	-1.5	4.8*	-1.1
CC(C)C[C@H](NC1(C(=O)NC2CCCCC2)CCN(C)CC1)C(=O)NCC(c1ccccc1)c1ccccc1	-0.7	nt	nt	1.3	nt	3.5
O=C(O)c1ccc(/C=N/Nc2ccc(C(F)(F)F)cn2)cc1	3.4*	5.3	4.2*	6.0*	1.3	18.6*
O=C(/C=C/c1ccccc1)c1ccc2c(c1)OCO2	-0.7	1.9	0.0	1.8	0.1	5.3
Cc1cc2c(cc1C)NC(=O)CC(C(F)(F)C(F)(F)C(F)(F)F)=N2	-0.6	-0.2	-0.3	-1.7	4.7*	1.5
Nc1[nH]c(C(=O)c2ccc(Br)cc2)c(-c2ccc(Cl)cc2[N+](=O)[O-])c1C(=O)NCCc1c[nH]c2ccccc12	-0.1	-5.6	-1.6	1.5	nt	1.5
O=C(/C=C(\Nc1ccc(Br)c(F)c1)c1ccccc1)c1ccccc1	-1.0	2.9	-0.2	0.5	nt	5.2
COc1ccc(CNC(=O)CNC(=O)CNS(=O)(=O)c2ccc(C)c(C)c2)cc1	0.9*	2.1	-0.3	0.2	0.9	2.6
SMILES	ssDAF12 agonist	SMARCA2 activ	DAX1 inh-1	hcDAF-12 act	DAX1 inh-2	hgDAF-12 ag
c1ccc(-c2nc(NCc3cccnc3)c3oc4ccccc4c3n2)cc1	0.4	-1.7	-1.5	6.3*	-2.0	8.2
CN1CCN(c2ccc(-c3cc(NC=O)c4ncc(-c5ccc(F)c(Cl)c5)n4c3)cc2)CC1	-0.1	2.3	-0.3	2.9	nt	6.4
Cc1ccc(C(CC(=O)N2CCCCC2)c2ccccc2)c(O)c1C (stereo unspecified)	1.6*	-2.3	0.3	1.1	0.7	-0.3
COc1ccc(/C=C2/SC(=S)N(Cc3ccccc3)C2=O)cc1O	-0.9	-0.2	0.0	0.1	-1.4	-0.7
O=C(CN1C(=O)C2CCCCC2C1=O)Nc1ccccc1N1CCCC1 (stereo unspecified)	-0.8	-2.2	4.1*	0.8	1.9	1.7
c1ccc(-c2nnc(-c3ccccc3)c(-c3c[nH]c4ccccc34)n2)cc1	-0.2	2.5	0.4	0.6	1.4	0.2
O=C(N/N=C/c1ccco1)c1cnccn1	0.4	8.0*	-0.3	0.5	-0.2	5.5
CCOc1cc(/C=N/Nc2nc(Nc3ccccc3)nc(N3CCCCC3)n2)ccc1OCC(=O)O	-0.8	-3.9	-0.4	-1.4	-0.2	-1.2
COC(=O)c1c(-c2ccc(F)cc2)csc1NC(=O)C1CCCO1 (stereo unspecified)	-1.7	2.3	2.8	-1.1	-1.2	12.1*
C/C(=N\NC(=O)c1ccc(F)cc1)c1ccc(NC(=O)Cc2ccccc2)cc1	-0.6	5.5	4.1*	3.2	0.8	7.4
CCC1CCCCN1C(=O)CSc1nnc(-c2ccco2)o1 (stereo unspecified)	1.0*	4.9	1.6	3.6	1.5	7.3
O=C(CSc1nc(=O)n2ccccc2n1)NCCc1ccccc1	-0.2	-0.9	3.9*	0.2	0.2	0.1
C=CCn1c(SCC(=O)N2CCN(C(=O)OCC)CC2)nc2c([nH]c3ccccc32)c1=O	0.8	-4.0	0.6	4.7	1.2	-1.1
C(=N\Nc1nc2ccccc2s1)/c1ccccn1	-2.9	-7.9	-2.6	-5.2	nt	-14.3
CC1CC(C)CN(C(=O)CSc2nnc(-c3ccco3)o2)C1 (stereo unspecified)	-0.7	-2.3	0.1	0.4	4.8*	1.1
CNc1ccc(-c2cccc(CO)c2)cn1	-0.7	1.8	1.3	3.0	nt	10.7*
Cc1nc2sc3c(c2c(=O)n1N)CCC3	-2.3	-1.4	2.0	-0.7	1.3	1.5
COc1ccccc1N1CCN(S(=O)(=O)c2cc(C(F)(F)F)cc(C(F)(F)F)c2)CC1	-1.2	-0.7	0.1	-1.6	7.7*	2.7
CN(C)c1ccc(N=Nc2ccccc2C(=O)OCC(=O)NC2CCCC2)cc1	-1.0	0.5	0.1	1.3	-0.5	2.4
COc1cccc(-n2c(Cc3cc(=O)[nH]c(=O)[nH]3)nnc2SCC(=O)N2CCCCCC2)c1	-0.5	6.6	-0.4	6.3*	2.7	-3.3
C=C(C)c1nc(Oc2ccccc2)nc(Oc2ccccc2)n1	-1.1	4.3	-0.8	-0.1	6.0*	-2.9
